TRPV1 ag – HTS Assay for Compounds that Act as Agonists of the Vanilloid Receptor 1. TRPV1-expressing cells, Fluo-8 calcium influx, agonist mode. activation, % at 8.33 µM. 320,000 compounds, 0.19% hits. AID 540275, 2011; in the data active = activation above about 80%; inconclusive = between about 30% and that limit; also: 0% is about no effect
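Cells expressing TRPV1 were dye-loaded with Fluo-8 and read kinetically: 10 s baseline, 3 min after compound (agonist portion), then 2 min after EC20 capsaicin (allosteric enhancer portion). Calcium-bound dye fluorescence at 480/520 nm.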
hERG WT inh – qHTS for Inhibitors of KCHN2 3.1: Wildtype qHTS | U2OS, BacMam KCNH2, thallium flux FluxOr; stronger effect = lower value | activity change, % at 1.84 µM | 340,000 compounds, 0.37% hits | AID 720551, 2013;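 active = maximum activity change below -70%; inconclusive = maximum activity change between -70% and -50%; inactive = maximum activity change above -50%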; also: % is scaled to controls: 0 for no effect and ±100 for the full control effect
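U2OS cells were transduced with wild-type KCNH2 virus (2.03 x 10^8 / mL) for 4 h at room temperature, then cultured overnight at 37 C. Thallium flux was read with FluxOr dye. Rate constants were normalized to DMSO controls.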
KCNH2 3.1 block – qHTS for Inhibitors of KCHN2 3.1: Mutant qHTS; Potassium voltage-gated channel subfamily H member 2, brain isoform KCNH2 3.1 (human); U2OS KCNH2 3.1, thallium flux FluxOr; stronger effect = lower value; activity change, % (tested at about 1.8 µM); 340,000 compounds, 0.95% hits;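 active = maximum activity change below -70%; inconclusive = maximum activity change from -70% to -50%; inactive = maximum activity change above -50%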;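 also: thallium influx rate constant from kinetic fluorescence after stimulation buffer; % is scaled to controls: 0 for no effect and ±100 for the full control effect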
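FluxOr-based Tl+ influx in U2OS cells transduced with KCNH2 3.1 virus; rate constants normalized to DMSO controls.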
TRPV1 potentiator – HTS Assay for Compounds that Act as Potentiators of the Vanilloid Receptor 1; TRPV1-expressing cells, Fluo-8 calcium influx, capsaicin EC20 potentiation; potentiation, % at 8.33 µM; AID 540277, 2011; Transient receptor potential cation channel subfamily V member 1 (Homo sapiens), Q8NER1; 320,000 compounds, 0.02% hits; in the data active = potentiation above about 80%; inconclusive = between about 30% and that limit; also: 0% is about no effect
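TRPV1-expressing cells were cultured overnight at 35.5C and loaded with Fluo-8 calcium dye for 40 to 90 min at room temperature. After a 10 s baseline, compound was added and calcium influx was read kinetically for 3 min (ex 480/em 520 nm).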
MBNL1 CUG block – qHTS Assay for Inhibitors of MBNL1-poly(CUG) RNA binding; Muscleblind-like protein 1 (Homo sapiens), Q9NR56; TR-FRET MBNL1-His/biotin-(CUG)12 binding, 665/545 ratio; Potency, µM (doses to about 57.5 µM), inactives show top-dose activity change, negative = inhibition, usual class: inhibitors; 280,000 compounds, 0.036% hits; AID 2675, 2010; active = well fitted inhibition curve with a large enough effect in the signal ratio, with a control signal flat, not every such curve was filed as active; inconclusive = small, poorly fitted or top-dose-only effect, or effect the other way, or a change in a side signal; inactive = no such curve, though single readings can be large or run the other way; the % refers to the signal ratio; also: potency is read from the fitted curve at half-maximal effect; % is scaled to controls: 0 for no effect and ±100 for the full control effect
Target sequence (Q9NR56 whole entry, looked up): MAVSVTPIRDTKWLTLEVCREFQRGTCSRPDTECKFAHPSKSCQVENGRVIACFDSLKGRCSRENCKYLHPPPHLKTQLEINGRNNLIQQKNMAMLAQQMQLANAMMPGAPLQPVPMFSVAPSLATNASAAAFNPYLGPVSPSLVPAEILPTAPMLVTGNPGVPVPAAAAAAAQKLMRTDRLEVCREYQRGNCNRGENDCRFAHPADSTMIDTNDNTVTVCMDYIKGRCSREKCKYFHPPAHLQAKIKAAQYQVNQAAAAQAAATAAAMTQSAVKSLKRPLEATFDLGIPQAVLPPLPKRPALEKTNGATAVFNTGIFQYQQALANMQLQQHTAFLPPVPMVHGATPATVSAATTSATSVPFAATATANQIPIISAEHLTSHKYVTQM
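MBNL1-His + Biotin-(CUG)12, cpd titration 92 nM–58 uM; Tb anti-His Ab 0.055 ng/ul, SA-XL665 5 nM (final); 60 min RT; ratiometric 665/545 nm, Ex 340 nm; normalized to buffer and full-complex controls.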
An asterisk follows results filed as active; u = inconclusive; x = not tested or not shown; ! = repeats disagree. Most compounds without a hit are left out; they make up all but 1.3% or so of the library.

SMILES | TRPV1 ag | hERG WT inh | KCNH2 3.1 block | TRPV1 potentiator | MBNL1 CUG block
Cc1cc(C)nc(N2CCC(C(=O)Nc3ccc4c(c3)OCO4)CC2)n1 | 13 | 5 | 13 | -11 | 8%
O=C(Nc1ccc(F)cc1)c1cc(S(=O)(=O)N2CCOCC2)cs1 | u | 1 | -21 | -7 | -11%
OCC1(CCOc2ccccc2)CCN(CC2=Cc3cc(Cl)ccc3OC2)CC1 | 2 | -33 | -72* | -5 | 12%
CC1=C(C(=O)N2CCOCC2)C(c2cccc(C)c2)NC(=S)N1 (configuration not stated) | 0 | -42 | 4 | -27 | 4%
CCOC(=O)C1(Cc2ccccc2)CCCN(CCCn2cccn2)C1 (configuration not stated) | 3 | 17 | -3 | -3 | 6%
COCCNc1nc(SCC(=O)N2CCN(c3ccccc3OC)CC2)nc2ccccc12 | 5 | 2 | -120* | 9 | -7%
CCN(CC(=O)NCc1cccs1)C(=O)c1cccc(S(=O)(=O)N2CC(C)OC(C)C2)c1 (configuration not stated) | x | -131* | -156* | x | x
CCC1(CC)NC(=O)N(CC(=O)OCC(=O)Nc2ccc(F)c(F)c2F)C1=O | 2 | 0 | 12 | 9 | 4%
Cc1ccc(C(=O)N/C(=C\c2ccc([N+](=O)[O-])cc2)C(=O)NCCc2ccccc2)cc1 | -2 | -20 | -96* | 4 | 8%
O=C(COC(=O)C1COc2ccccc2O1)NC(=O)NC1CCCC1 (configuration not stated) | 1 | -198* | -143* | 3 | -4%
COC(=O)c1c(NC(=O)c2nc3nc(C)cc(C(F)F)n3n2)sc2c1CCC2 | -2 | 11 | 15 | 91* | -2%
CCCCC(CCc1ccccn1)C(=O)c1ccccc1 (configuration not stated) | x | 2 | 4 | x | x
O=C(N/N=C\c1ccc(COc2ccc([N+](=O)[O-])cc2)o1)c1ccc(Cl)cc1 | -1 | u | -77* | 13 | 3%
COc1ccc(OC)c(CN2CCN(CC(=O)Nc3ccccc3C(=O)NC3CC3)CC2)c1 | 4 | -79* | -70* | 1 | x
Cc1csc2c(N3CCC(C(=O)O)CC3)ncnc12 | 5 | 0 | -20 | -6 | 2%
Cc1ccc(S(=O)(=O)N2CCN(C(=O)C3CC(=O)N(c4ccc5c(c4)OCCO5)C3)CC2)cc1 (configuration not stated) | 2 | -9 | -12 | 12 | x
COc1ccc(OC)c(NC2c3ncccc3C(=O)N2Cc2ccco2)c1 (configuration not stated) | -3 | 6 | -80* | 23 | -1%
CCOC(=O)C1(CCOc2ccccc2)CCN(Cc2ccc(OC)c(O)c2)CC1 | 1 | -77* | -112* | u | -20%
COc1ccc(NC(=O)CN2CCCC2)cc1 | 0 | -1 | -10 | -13 | -6%
CCOC(=O)/C(C#N)=C\c1ccc(N2CCN(C/C=C/c3ccccc3)CC2)cc1 | 19 | -10 | -83* | 1 | 20%
CC(Sc1ccc(Cl)cc1)C(=O)NNC(=O)c1ccco1 (configuration not stated) | x | 2 | -1 | x | x
O=[N+]([O-])c1cccc(NNS(=O)(=O)c2ccccc2F)c1 | 0 | 1 | -23 | -1 | u
N#CC1=C(SCC(N)=O)NC2=C(C(=O)c3ccccc32)C1c1ccc(Cl)cc1 (configuration not stated) | -3 | -1 | 4 | 5 | 17%
COCCCNCCCCOc1ccc(OCc2ccccc2)cc1 | 0 | 47 | -77* | 7 | -9%
COc1cccc(C(=O)Oc2cc3c4c(c2)C(C)=CC(C)(C)N4C(=O)C3=O)c1 | 2 | 0 | -13 | -31 | 7%
SMILES | TRPV1 ag | hERG WT inh | KCNH2 3.1 block | TRPV1 potentiator | MBNL1 CUG block
CCOC(=O)C1(CCOc2ccccc2)CCN(Cc2ccc(O)c(OCC)c2)CC1 | 2 | -118* | -102* | 27 | -9%
CC(C)N1C(=O)S/C(=C/c2ccc(Sc3nc4ccccc4[nH]3)o2)C1=O | u | -130* | 3 | 0 | u
N#C/C(=C\c1ccccc1)C(=O)NNS(=O)(=O)c1ccc(Br)cc1 | x | 1 | 10 | x | x
CCOc1cccc(CN2CCC(n3nccc3NC(=O)c3ccc4c(c3)OCO4)CC2)c1 | 2 | 19 | -5 | -9 | -15%
CCOC(=O)C(Cc1ccccc1)C(=O)Nc1ccc(N(CC)CC)cc1 (configuration not stated) | 1 | -9 | -13 | -1 | u
NCCNc1ccc(C(=O)N2c3ccccc3Sc3ccccc32)cc1[N+](=O)[O-] | 0 | 8 | -175* | -13 | u
COc1cccc(-c2nn(C)c3sc(C(=O)NCc4ccc5c(c4)OCO5)cc23)c1 | x | -4 | -92* | x | 1%
Cc1cccc(NC(=O)CN2C(=O)S/C(=C\c3ccc(O)c([N+](=O)[O-])c3)C2=O)c1 | 3 | 8 | 4 | 84* | u
COc1ccc(-c2nc(CS(=O)(=O)CC(=O)NC3CCCCCC3)c(C)o2)cc1 | 12 | -102* | -4 | -16 | 0%
Cc1ccc(NC(=O)C2COc3ccccc3O2)cc1 (configuration not stated) | u | -26 | -17 | -1 | -11%
Cc1cc(NC(=O)CCN2C(=O)C3C4C=CC(C4)C3C2=O)c2ccccc2n1 (configuration not stated) | -1 | -133* | -138* | -14 | 2%
CCn1c(N)[n+](CC(=O)Nc2ccc(SC(F)F)cc2)c2ccccc21 | 2 | -36 | -92* | -8 | 4%
COc1ccc(CN2C(=O)c3ccccc3C2=O)cc1C(=O)N(C)CC(=O)Nc1ccc(F)cc1 | -1 | -1 | -12 | -5 | x
O=C(N/N=C/c1ccc(-c2cccc([N+](=O)[O-])c2)o1)c1ccc([N+](=O)[O-])cc1 | 1 | -41 | u | -8 | u
CN(CC(=O)Nc1ccc(SC(F)F)cc1)C1CCCCC1 | u | -37 | -94* | -12 | -11%
COc1ccc(N2CCN(CC(O)COc3ccc(F)cc3)CC2)cc1 (configuration not stated) | -5 | 18 | -42 | 16 | -4%
O=C(COc1cccc(C(F)(F)F)c1)Nc1cccc(S(=O)(=O)NC2=NCCCCC2)c1 | x | 7 | -4 | x | x
Cc1ccc(-n2ccc(=O)c(C(=O)Nc3ccc(S(=O)(=O)Nc4onc(C)c4C)cc3)n2)cc1 | -8 | -8 | 11 | 23 | u
COCCNS(=O)(=O)c1ccc2c3c(cccc13)C(=O)N2C | -1 | 1 | -1 | -12 | u
Cc1c(C)n(C)c2ccc(C(=O)NCCCN3CCCC3)cc12 | 18 | 8 | -97* | 1 | -5%
